# Laboratory results reported in PubChem BioAssay (Tox21).
# Values without a mark were called inactive. Results filed as inconclusive are left out. A call without a number means that no potency is given here. Activity calls are given as the source filed them. Unless noted, calls come from the whole dose curve; as a rule, active = well fitted curve in the direction sought with a large enough effect in the repeat runs; inconclusive = weak or mixed curves; inactive = no such curve, though single readings can be large; an effect the other way counts as inactive or inconclusive.
# Key:
# [1] = qHTS assay to identify small molecule agonists of H2AX (AID 1224845; active = well fitted activation curve with a large enough effect in the signal ratio in the repeat runs, not every such curve was filed as active; the % refers to the signal ratio)
# Method in brief: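 Wild-type CHO-K1 cells plated overnight, then exposed 3 hr at 37C to compounds at 15 concentrations (0.76% DMSO). Lysed, then HTRF anti-pH2AX(S139)-cryptate/anti-H2AX-d2 detection after 24 hr at room temperature; emissions 665 and 620 nm.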
# [2] = qHTS assay to identify small molecule agonists of H2AX - cell viability counter screen (AID 1224847; calls by dose curve; note: top concentration of the series differs between compounds; nearly all actives have a fitted effect of over 30% in size)
# Method in brief: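 We seed wild-type CHO-K1 cells overnight, treat them for 3 hr at 37C with compounds in 15-concentration series, and quantify remaining viability by CellTiter-Glo luminescence.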
# [3] = qHTS assay to identify small molecule antagonists of the estrogen related receptor (ERR) signaling pathway from Tox21 library (AID 1224848); note: nearly all actives have a fitted effect of over 50% in size; note: potency is the fitted concentration of half-maximal effect
# Method in brief: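 Cells: ERR line, 2,000/well; 6 h preincubation 37 C/5% CO2. Cpd in DMSO via pin tool; 18 h, 37 C. ONE-Glo, 30 min RT, luminescence.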
# [4] = qHTS assay to identify small molecule agonists of the estrogen related receptor (ERR) signaling pathway from Tox21 library (AID 1224849; calls by dose curve; note: nearly all actives have a fitted effect of over 15% in size); conditions: ERR reporter cell line, ONE-Glo luciferase, 18 h; at 92.4 µM (top of the series) unless noted
# Method in brief: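 Six hours post-seeding at 37 C/5% CO2, ERR cells receive DMSO-solubilised compounds; after 18 h at 37 C, ONE-Glo reagent is applied and luminescence recorded.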
# [5] = qHTS RealTime-Glo MT Cell Viability Assay in HepG2 cells - 24 hour (AID 1224867); note: nearly all actives have a fitted effect of over 50% in size; note: potency is the fitted concentration of half-maximal effect
# Method in brief: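 HepG2 suspension premixed with RealTime-Glo reagents is plated at 600 cells per well and left 5 h at 37 C/5% CO2. Compounds in DMSO then go in, and bioluminescence reflecting viable cell number is recorded over 40 h.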
# [6] = qHTS RealTime-Glo MT Cell Viability Assay in HEK293 cells - 32 hour (AID 1224868); note: top concentration of the series differs between compounds; nearly all actives have a fitted effect of over 50% in size
# Method in brief: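 Reads taken at 0, 8, 16, 24, 32 and 40 h from the same wells. HEK293 cells (600/well) carried RealTime-Glo reagents from seeding, with compound added after a 5 h settle at 37 C.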
# [7] = A CellTox Green Cytotoxicity Assay to monitor cytotoxicity in HEK293 cells - 0 hour (AID 1224869); note: nearly all actives have a fitted effect of over 50% in size
# Method in brief: (§1)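 Seeding of HEK293 cells together with cytotoxicity dye preceded a 5 h incubation at 37 C/5% CO2. Test compounds in DMSO were then added and fluorescence monitored across 40 h.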
# [8] = qHTS RealTime-Glo MT Cell Viability Assay in HepG2 cells - 40 hour (AID 1224870); note: nearly all actives have a fitted effect of over 50% in size; note: potency is the fitted concentration of half-maximal effect
# Method in brief: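 HepG2 cells mixed with RealTime-Glo MT reagents (NanoLuc plus cell-permeant prosubstrate) were seeded at 600 cells/well, incubated 5 h at 37 C/5% CO2, then pinned with compounds in DMSO; nonlytic luminescence tracked viability during 40 h treatment.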
# [9] = A CellTox Green Cytotoxicity Assay to monitor cytotoxicity in HEK293 cells - 40 hour (AID 1224871); note: nearly all actives have a fitted effect of over 45% in size; note: potency is the fitted concentration of half-maximal effect
# Method in brief: as §1
# [10] = qHTS assay to identify small molecule agonists of the hypoxia (HIF-1) signaling pathway (AID 1224846; active = well fitted activation curve with a large enough effect in the signal ratio in the repeat runs, not every such curve was filed as active; the % refers to the signal ratio)
# Method in brief: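 Hypoxia-pathway activation was scored as increased beta-lactamase from an HRE-controlled reporter in ME-180 cells; plated at 2,000 cells per well with 0.5% dialyzed FBS, they were exposed 17 hrs to compounds and then given CCF4-AM.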
smiles,measurement,setting,value
CCOC(=O)Cc1cccc2ccccc12,Potency,[1],inactive
same,Potency,[2],inactive
same,Potency,[3],inactive
same,"activity change, positive = activation",[4],-0.505%
same,Potency,[5],inactive
same,Potency,[6],inactive
same,Potency,[7],inactive
same,Potency,[8],inactive
same,Potency,[9],inactive
C=CCOc1ccccc1OCC(O)CNC(C)C (centres undefined),Potency,[1],inactive
same,Potency,[2],inactive
same,Potency,[3],inactive
same,"activity change, positive = activation",[4],4.2% [at 42.5 µM]
same,Potency,[5],inactive
same,Potency,[6],inactive
same,Potency,[7],inactive
same,Potency,[8],inactive
same,Potency,[9],inactive
C#Cc1cccc(Nc2ncnc3cc(OCCOC)c(OCCOC)cc23)c1,Potency,[1],inactive
same,Potency,[10],inactive
same,Potency,[3],6.68 µM (active)
same,"activity change, positive = activation",[4],-38.1% [at 42.5 µM]
same,Potency,[5],inactive
same,Potency,[6],inactive
same,Potency,[7],inactive
same,Potency,[8],inactive
same,Potency,[9],inactive
CCO[Si](CCCCl)(OCC)OCC,Potency,[1],inactive
same,Potency,[10],inactive
same,Potency,[2],inactive
same,Potency,[7],inactive
same,Potency,[8],inactive
same,Potency,[9],inactive
CCCCC(=O)OCC(=O)[C@H]1[C@H](C)C[C@H]2[C@@H]3C[C@H](F)C4=CC(=O)C=C[C@]4(C)[C@@]3(F)[C@@H](O)C[C@@]21C,Potency,[1],inactive
same,Potency,[10],inactive
same,Potency,[2],inactive
same,Potency,[5],inactive
same,Potency,[7],inactive
same,Potency,[9],inactive
CCCCC(CC)CN1C(=O)C2C3C=CC(C3)C2C1=O (centres undefined),Potency,[1],inactive
same,Potency,[10],inactive
same,Potency,[3],54.5 µM (active)
same,"activity change, positive = activation",[4],-33.1%
same,Potency,[5],inactive
same,Potency,[7],inactive
same,Potency,[8],inactive
same,Potency,[9],30.9 µM (active)
CCCCCCCCCCCCCCCCOS(=O)(=O)O,Potency,[1],inactive
same,Potency,[10],inactive
same,"activity change, positive = activation",[4],-16% [at 42.5 µM]
same,Potency,[5],inactive
same,Potency,[6],inactive
same,Potency,[7],inactive
same,Potency,[8],inactive
same,Potency,[9],21.3 µM (active)
CC(CSC(=O)c1ccccc1)C(=O)N1C[C@@H](Sc2ccccc2)C[C@H]1C(=O)O (some centres undefined),activation (H2AX phosphorylation),[1],0.449% [at 31.6 µM]
same,"activity change, negative = cytotoxicity",[2],1.45% [at 31.6 µM]
same,"activity, negative = inhibition",[3],-0.558% [at 19 µM]
same,"activity change, positive = activation",[4],-0.059% [at 19 µM]
same,"activity change, negative = cytotoxicity",[5],3.68% [at 15.8 µM]
same,"activity change, negative = cytotoxic",[6],-4.06% [at 15.8 µM]
same,cytotoxicity,[7],-0.576% [at 15.8 µM]
same,cytotoxicity increase,[9],1.14% [at 15.8 µM]
O=S(=O)(Oc1ccc(Cl)cc1)c1ccccc1,Potency,[1],inactive
same,Potency,[10],inactive
same,Potency,[3],inactive
same,"activity change, positive = activation",[4],-14.7%
same,Potency,[5],inactive
same,Potency,[7],inactive
same,Potency,[8],inactive
same,Potency,[9],inactive
c1ccc(C(O[C@H]2CCCN(CCc3ccc4c(c3)OCO4)C2)c2ccccc2)cc1,Potency,[1],inactive
same,Potency,[10],inactive
same,Potency,[5],inactive
same,Potency,[7],inactive
same,Potency,[8],inactive
same,Potency,[9],inactive
Cc1cccc(Nc2ccccc2)c1,Potency,[1],inactive
same,Potency,[10],inactive
same,Potency,[5],inactive
same,Potency,[6],inactive
same,Potency,[7],inactive
same,Potency,[9],34.7 µM (active)
C[Si](C)(CCCN)O[Si](C)(C)CCCN,Potency,[1],inactive
same,Potency,[2],inactive
same,Potency,[3],inactive
same,"activity change, positive = activation",[4],-0.594%
same,Potency,[5],inactive
same,Potency,[6],inactive
same,Potency,[7],inactive
same,Potency,[8],inactive
same,Potency,[9],inactive
O=C1CCCCCCCCCCCC(=O)OCCO1,Potency,[1],inactive
same,Potency,[10],inactive
same,Potency,[3],inactive
same,"activity change, positive = activation",[4],1.67%
same,Potency,[5],inactive
same,Potency,[6],inactive
same,Potency,[7],inactive
same,Potency,[8],inactive
same,Potency,[9],54.9 µM (active)
CC1=CCCC(C)(C)C12CCC(C)O2 (centres undefined),Potency,[1],inactive
same,Potency,[10],inactive
same,Potency,[2],inactive
same,Potency,[6],inactive
same,Potency,[7],inactive
same,Potency,[8],inactive
same,Potency,[9],inactive
OC(CN1CCC(Cc2ccc(F)cc2)CC1)c1ccc(Cl)cc1 (centres undefined),Potency,[1],inactive
same,Potency,[10],inactive
same,Potency,[7],inactive
same,Potency,[9],21.3 µM (active)
CCCCc1nc2cccnc2n1Cc1ccc(-c2ccccc2-c2nnn[nH]2)cc1,Potency,[1],inactive
same,Potency,[10],inactive
same,Potency,[2],inactive
same,Potency,[7],inactive
same,Potency,[9],inactive
Cc1cc(C(=O)O)ccc1[N+](=O)[O-],Potency,[1],inactive
same,Potency,[10],inactive
same,Potency,[2],inactive
same,Potency,[6],inactive
same,Potency,[7],inactive
same,Potency,[8],inactive
same,Potency,[9],inactive
OCCN1CCN(CCCN2c3ccccc3C=Cc3ccccc32)CC1,Potency,[1],inactive
same,Potency,[10],inactive
same,Potency,[2],inactive
same,Potency,[5],inactive
same,Potency,[7],inactive
same,Potency,[9],inactive
CC(=O)[O][Al][O]C(C)=O,Potency,[1],inactive
same,Potency,[2],inactive
same,Potency,[3],inactive
same,"activity change, positive = activation",[4],1.12%
same,Potency,[5],inactive
same,Potency,[6],inactive
same,Potency,[7],inactive
same,Potency,[9],inactive
CC(C)(C)Cl,Potency,[1],inactive
same,Potency,[10],inactive
same,Potency,[2],inactive
same,Potency,[7],inactive
same,Potency,[9],inactive
CC(C)C[C@H]1C(=O)N2CCC[C@H]2[C@]2(O)O[C@](NC(=O)[C@@H]3C=C4c5cccc6[nH]c(Br)c(c56)C[C@H]4N(C)C3)(C(C)C)C(=O)N12,Potency,[1],inactive
same,Potency,[2],inactive
same,Potency,[3],14.6 µM (active)
same,"activity change, positive = activation",[4],-64.1% [at 42.5 µM]
same,Potency,[5],13.2 µM (active)
same,Potency,[7],inactive
same,Potency,[8],14.8 µM (active)
same,Potency,[9],inactive
CC/C=C\CCOC(=O)CC,Potency,[1],inactive
same,Potency,[2],inactive
same,Potency,[5],inactive
same,Potency,[6],inactive
same,Potency,[7],inactive
same,Potency,[8],inactive
same,Potency,[9],inactive
O=C(O)c1ccccc1Cl,Potency,[1],inactive
same,Potency,[2],inactive
same,Potency,[5],inactive
same,Potency,[7],inactive
same,Potency,[9],inactive
Clc1ccc(Cn2c(CN3CCCC3)nc3ccccc32)cc1,Potency,[1],inactive
same,Potency,[2],inactive
same,Potency,[5],inactive
same,Potency,[7],inactive
same,Potency,[8],inactive
CCC(CC)Nc1ccc(C)c(C)c1,Potency,[1],inactive
same,Potency,[2],inactive
same,Potency,[5],inactive
same,Potency,[7],inactive
same,Potency,[8],inactive
same,Potency,[9],inactive
